# Screen size: about 340,000 compounds; about 1,000 (0.29%) were called active. Rule as the data show it: inconclusive = inhibition above about 29% without an active follow-up result; inactive = below that. Not all results are given here. Potency and affinity values are given separately.
# Target: Genome polyprotein (Dengue virus type 2 (strain 16681-PDK53)) (UniProt P29991)
# Assay: flavivirus cap methylation enzyme inhibition – biochemical, confirmation dose response, primary screen (AID 588689)
# Conditions: Dengue-2 NS5 methyltransferase capping enzyme assay, at 25 µM, stronger effect = higher value
# [1] = measured here: pilot screen replicate inhibition
Structure (SMILES),inhibition,inhibition [1]
CCOC(=O)c1c(C)[nH]c(C(=O)OCC(=O)NC2(C#N)CCCCC2)c1C,-11.6% (inactive),–
O=c1n(Cc2ccccc2F)c2ccccc2n1Cc1ccccc1F,-3.2% (inactive),–
FC(F)(F)c1ccccc1/C=N/n1c(C2CCCCC2)n[nH]c1=S,10.6% (inactive),–
COc1ccc(N=C2SC(C(=O)O)CC(=O)N2C)cc1 (stereo not drawn),0.68% (inactive),–
COc1cccc(NC(=O)CN(C)C(=O)c2cccc(S(=O)(=O)N3CCN(c4ccccc4)CC3)c2)c1,-6.1% (inactive),–
O=C(COc1ccc(S(=O)(=O)N2CCCCC2)cc1)NCC1CCCO1 (stereo not drawn),-5.9% (inactive),–
Cc1nnc(NCCc2ccccc2)c2ccccc12,-6.68% (inactive),–
O=C(/C=C/c1cccc([N+](=O)[O-])c1)OCC(=O)N1CCN(C(=O)c2ccco2)CC1,0.39% (inactive),–
COc1cccc(NC(=O)C2CCCN2C(=O)Nc2ccccc2F)c1 (stereo not drawn),-4.94% (inactive),–
Oc1ccc2ccccc2c1CN1CCN(C/C=C/c2ccccc2)CC1,-14.3% (inactive),–
CC(/C=C1\SC(=S)N(CCCC(=O)Nc2ccc(C(=O)O)cc2)C1=O)=C\c1ccccc1,11.7% (inactive),–
O=C(O)c1ccc(N2C(=O)/C(=C/C=C/c3ccccc3)SC2=S)cc1,16% (inactive),–
COc1ccc(NC(=O)CN(C)C(=O)c2cccc(S(=O)(=O)N3CCN(C)CC3)c2)cc1,-5.07% (inactive),–
CCOC(=O)c1c(NC(=O)C2C3C=CC(C3)C2C(=O)O)sc2c1CCC(C)C2 (stereo not drawn),-2.91% (inactive),–
CCOC(=O)c1c(NC(=O)C2C3CCC(O3)C2C(=O)O)sc2c1CCC(CC)C2 (stereo not drawn),4.42% (inactive),–
CCOC(=O)c1c(NC(=O)C2C3C=CC(C3)C2C(=O)O)sc2c1CC(C)CC2 (stereo not drawn),7.29% (inactive),–
CCOC(=O)c1c(NC(=O)C2C3C=CC(C3)C2C(=O)O)sc2c1CCCC2 (stereo not drawn),4.37% (inactive),–
COc1cc2c(cc1OC)C(C(N)=O)NCC2 (stereo not drawn),0.81% (inactive),–
O=C(CN1CCN(c2ccccc2F)CC1)c1ccc(O)c(O)c1,6.62% (inactive),–
CNS(=O)(=O)c1cccc(C(=O)OCC(=O)Nc2ccc(OC)cc2[N+](=O)[O-])c1,6.24% (inactive),–
COc1ccc(Nc2ccc(Cl)cc2)c(C(=O)O)c1,9.44% (inactive),–
CCC(=O)Nc1cc(Cl)ccc1C(=O)O,-5.46% (inactive),–
COc1ccc(NC(=O)Cc2ccc(Cl)cc2Cl)cn1,-4.71% (inactive),–

Structure (SMILES),inhibition,inhibition [1]
CCCCC(=O)Nc1cc(Cl)ccc1C(=O)O,1.56% (inactive),–
CC(C)(C)c1ccc(S(=O)(=O)N2CCN(c3ncccn3)CC2)cc1,-5.15% (inactive),–
O=C(OCCCOC(=O)c1cc[n+]([O-])cc1)c1cc[n+]([O-])cc1,-7.73% (inactive),–
CN(C)/C=C1\C(=O)N(c2ccc(Oc3ccccc3)cc2)CS1=O (stereo not drawn),-8.86% (inactive),4.42%
C=CCN1C(=O)C(Cc2ccc(F)cc2)S/C1=N/N=C/c1cccs1 (stereo not drawn),-3.47% (inactive),–
Cc1cccc(C(=O)Nc2sc3c(c2C(=O)O)CCCC3)c1,2.61% (inactive),–
O=C(Nc1sc2c(c1C(=O)O)CCC2)c1cccc(Cl)c1,15.2% (inactive),–
CC(=O)c1cccc(NC(=O)C23CC4CC(C2)CC(n2cncn2)(C4)C3)c1,-0.64% (inactive),–
NCCCC[C@@H](C(=O)NCCCCCCCCCCC(=O)N1CCNCC1)n1cc(CCCC(=O)O)nn1,-0.8% (inactive),–
Cc1cc2ccccc2n2c(SCC(=O)N3CCOCC3)nnc12,-8.09% (inactive),–
COc1ccc(CNC(=O)C(C)OC(=O)CCN2C(=O)C3CC=CCC3C2=O)cc1 (stereo not drawn),2.89% (inactive),–
CC1Cc2ccccc2N1C(=O)CSc1ncccn1 (stereo not drawn),-4.43% (inactive),–
C=CCOc1ccc(/C=C\c2nc(O)c([N+](=O)[O-])c(=O)[nH]2)cc1OC,0.57% (inactive),–
COc1cc(Br)cc(/C=C/c2ccc3cccc(O)c3n2)c1OC,13.2% (inactive),–
COc1ccc2cc(/C=N/NC(=O)CSCc3ccc([N+](=O)[O-])cc3)c(Cl)nc2c1,4.46% (inactive),–
CSc1nnc2c(n1)OC1(Nc3ccccc3-2)C(=O)Nc2ccccc21 (stereo not drawn),3.9% (inactive),–
CCSc1nnc2c(n1)OC(C)(C)Nc1ccccc1-2,-5.52% (inactive),–
c1ccc(CSc2nnc3c(n2)OC(c2ccco2)Nc2ccccc2-3)cc1 (stereo not drawn),-0.8% (inactive),–
Cc1ccc(SCc2[nH]nc3c2C2(C(=O)Nc4ccc(F)cc42)C(C#N)=C(N)O3)cc1 (stereo not drawn),2.51% (inactive),3.94%
O=C(CSc1nnc(Cc2ccccc2)n1-c1ccc(Cl)cc1)N1CCOCC1,-3.47% (inactive),–
N=C1C(c2ccccc2)=C(O)C2CCc3ccccc3N12 (stereo not drawn),-2.07% (inactive),–
CC(=O)N1CCN(c2ccc([N+](=O)[O-])cc2C#N)CC1,-1.43% (inactive),–
O=C1NC(=O)N(Cc2ccccc2)C1=O,0% (inactive),–
